This is a sample that favours compounds with a hit; in the whole collection about 19% have one here.
VP16 counter: VP16 counterscreen qHTS for inhibitors of ROR gamma transcriptional activity | Drosophila S2 Gal4-VP16 UAS-luciferase, luminescence, 20 h | Potency, µM (titrated, usually from 53.6 µM), for inactives: at the highest dose activity, negative = inhibition, hits mostly inhibitors | hit rate 3.5% among 310,000;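 also: Gal4-VP16 expression switched on by copper sulfate through the metallothionein promoter; nearly all actives have a fitted effect of over 50% in size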
RORg inh: qHTS for inhibitors of ROR gamma transcriptional activity; Drosophila S2 Gal4-RORgamma UAS-luciferase reporter, 20 h; Potency, µM (doses to about 53.6 µM), for the others: top-dose activity change, negative = inhibition, actives largely listed as inhibitors; hit rate 5.4% among 310,000; also: nearly all actives have a fitted effect of over 60% in size
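Stable Schneider cell line, Gal4 DNA-binding domain fused to ROR gamma, UAS-luciferase. Cmpd 1 hr RT → CuSO4 700 uM final → 20 hr RT → luciferase reagent 10 min → luminescence.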
TDP1 cell noCPT: qHTS for Inhibitors of human tyrosyl-DNA phosphodiesterase 1 (TDP1): qHTS in cells in absence of CPT | DT40 Tdp1-/- hTDP1 cells, no CPT, ATP luminescence, 48 h | Potency, µM (series often up to 46.2 µM), without a hit: at the highest dose activity change, negative = growth inhibition, actives largely listed as inhibitors | hit rate 15% among 420,000; also: nearly all actives have a fitted effect of over 55% in size
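Luminescent ATP content (CellTiter-Glo) served as the growth readout. Knockout chicken DT40 cells expressing human TDP1 were exposed to compounds without camptothecin for a minimum 48 hr at 37 °C.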
TDP1 block: qHTS Assay for Inhibitors of Tyrosyl-DNA Phosphodiesterase (TDP1); Tyrosyl-DNA phosphodiesterase 1 (Homo sapiens), Q9NUW8; recombinant TDP1, AlphaScreen DNA substrate cleavage; Potency, µM (titrated, usually from 130 µM), without a hit: top-dose activity change, negative = inhibition, hits mostly inhibitors; hit rate 0.28% among 350,000; AID 485290, 2010; also: nearly all actives have a fitted effect of over 40% in size
Target sequence (Q9NUW8 whole entry, looked up): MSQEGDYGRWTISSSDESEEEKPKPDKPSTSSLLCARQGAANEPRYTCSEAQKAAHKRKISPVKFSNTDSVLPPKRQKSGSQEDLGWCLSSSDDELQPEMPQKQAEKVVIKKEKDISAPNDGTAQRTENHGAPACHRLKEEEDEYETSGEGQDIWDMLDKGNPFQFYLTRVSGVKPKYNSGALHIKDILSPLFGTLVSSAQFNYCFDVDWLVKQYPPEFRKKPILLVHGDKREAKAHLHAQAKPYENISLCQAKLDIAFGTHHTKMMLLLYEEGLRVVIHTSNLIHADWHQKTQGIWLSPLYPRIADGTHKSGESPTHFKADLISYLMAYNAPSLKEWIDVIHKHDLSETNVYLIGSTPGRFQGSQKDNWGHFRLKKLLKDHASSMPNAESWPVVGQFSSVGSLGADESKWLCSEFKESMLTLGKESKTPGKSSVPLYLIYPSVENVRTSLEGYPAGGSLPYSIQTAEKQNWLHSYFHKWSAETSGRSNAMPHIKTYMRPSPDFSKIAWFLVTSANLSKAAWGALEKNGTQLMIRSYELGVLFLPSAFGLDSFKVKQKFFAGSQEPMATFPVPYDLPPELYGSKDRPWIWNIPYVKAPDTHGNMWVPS
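Compounds were preincubated with Tdp1 (1 nM final) for 15 min at room temperature before substrate (15 nM final) started a 5 min reaction; beads (10 ug/ml final) were then added for 10 min before AlphaScreen detection.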
DT40 TDP1 CPT: qHTS for Inhibitors of human tyrosyl-DNA phosphodiesterase 1 (TDP1): qHTS in cells in presence of CPT | chicken DT40 Tdp1-/-;hTDP1 cells + 20 nM CPT, ATP luminescence, 48 h | Potency, µM (top dose mostly 46.2 µM), without a hit: top-dose activity change, negative = growth inhibition, usual class: inhibitors | hit rate 12% among 420,000 | AID 686979, 2013; also: nearly all actives have a fitted effect of over 55% in size
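Chicken DT40 Tdp1-/- cells complemented with human TDP1, 400 cells/well, exposed to compounds plus 20 nM camptothecin for at least 48 h at 37 C; viability read as ATP content by CellTiter-Glo luminescence.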
An asterisk follows results filed as active; ? = inconclusive; . = no result given; [ ] = remark or other dose. Calls follow the shape of the dose curve; as a rule, active = well fitted curve in the direction sought with a large enough effect; inconclusive = small, poorly fitted or top-dose-only effect, or another doubt; inactive = no such curve, though single readings can be large; an effect the other way counts as inactive or inconclusive. % is scaled to controls: 0 for no effect and ±100 for the full control effect; potency is read from the fitted curve at half-maximal effect.

SMILES	VP16 counter	RORg inh	TDP1 cell noCPT	TDP1 block	DT40 TDP1 CPT
O=C(C[n+]1ccccc1)Nc1c(Cl)cc(Cl)cc1Cl	?	?	-0.7%	5.6%	-1.9%
CC(=O)Nc1c(C)nn(-c2ccccc2)c1N1CCC(C(=O)Nc2cc(F)ccc2F)CC1	.	.	-25.0%	-2.7%	0.4%
Cc1ccc(SCc2ccc(C(=O)N3CCCC3)cc2)cc1	8.1%	?	?	-2.6%	5.0%
COc1ccc(C2=NOC(Cn3nc(C(=O)NCc4ccco4)cc3-c3ccccc3)C2)cc1 (centres undefined)	.	.	16.4µM*	2.6%	?
C[C@](N)(C(=O)O)c1ccc(-c2nn[nH]n2)cc1	8.2%	41.2%	1.2%	6.1%[56.1 µM]	11.2%
O=C(/C=C/c1cn(-c2ccccc2)nc1-c1cccnc1)c1ccco1	?	6.31µM*	10.3µM*	4.9%	14.6µM*
COc1ccc(-c2cc3nc(C4CCN(C(=O)OC(C)(C)C)CC4)c(C(=O)Nc4cc(C)cc(C)c4)cn3n2)cc1	.	.	16.4µM*	1.3%	?
CCC(=O)O[C@]1(C(=O)CCl)[C@@H](C)CC2C3C[C@H](F)C4=CC(=O)C=CC4(C)[C@@]3(F)C(O)CC21C (some centres undefined)	-7.4%	-15.9%	.	.	.
Cc1ccc(Cl)cc1NC(=O)c1ccccc1OCC(=O)Nc1ccc(Cl)cc1	11.2µM*	?	5.8µM*	0.6%	?
CC(=O)Nc1cc(-c2ccccc2)ccc1O	?	15.4%	?	6.3%	20.6µM*
O=C(Cn1ccc2cc(S(=O)(=O)N3CCCCCC3)ccc21)NCc1ccccc1Cl	.	.	?	11.3%	?
CC(=O)Nc1ccc(NC(=O)C2CCN(c3cnccn3)CC2)cc1	.	.	-24.9%	7.0%	-27.4%
Cc1ccc2c(c1)N(CC(=O)c1cccc(Cl)c1)C(=O)C(C)O2 (centres undefined)	-18.8%	-3.4%[10 µM]	?	2.0%	-17.7%
Oc1ccc2n[nH]nc2c1	-8.1%	10.7%	?	-5.3%	-19.2%
C=C(C)[C@@H]1C2=CC(C(=O)OC)=C(C[C@@H](C(=C)C)[C@H]3O[C@H]3C3=C[C@H]1OC3=O)O2	.	.	1.12µM*	0.8%	1.12µM*
N#C/C(=C\c1c(Oc2ccc(Br)cc2)nc2ccccn2c1=O)c1nc2ccccc2s1	.	.	16.4µM*	-3.2%	-73.1%
COc1ccc(CN([C@H](CO)CC(C)C)S(=O)(=O)N(Cc2ccccc2)[C@H](CO)CC(C)C)cc1	.	.	23.1µM*	-1.1%	?
CCOc1ccc(CCNC(=O)C2CCCN(S(=O)(=O)N(C)c3ccc(F)cc3)C2)cc1 (centres undefined)	.	.	20.6µM*	-5.1%	20.6µM*
CNc1c(Br)cc(C(O)C2=CCc3ccccc32)cc1Br (centres undefined)	.	.	4.47µM*	.	8.91µM*
Cn1c(=NC(=O)CS(=O)(=O)c2ccc(F)cc2)sc2ccccc21	.	.	?	0.4%	-22.3%
CCC(=O)Oc1cc(C(C)(C)C)cc2cc(-c3nc(-c4ccc(OC)cc4OC)no3)c(=O)oc12	.	.	16.4µM*	2.6%	?
CC(C)(C)OC(=O)N(CCc1ccccc1)Cc1ccc(OCc2cccc(NC(=O)/C=C/c3ccccc3)c2)cc1	.	.	-24.2%	.	-19.6%
NC(=O)C1CCN(C2=C(NS(=O)(=O)c3ccc(Br)cc3)C(=O)c3ccccc3C2=O)CC1	-13.5%	-26.7%	18.4µM*	.	23.1µM*
Cc1ccc2nc(-c3ccc(Cl)cc3)cc(C(=O)OCC(=O)c3ccccc3)c2c1	.	.	20.6µM*	-0.4%[12.3 µM]	?
COc1cc2c(cc1OC)C1C/C(=N\O)C(CC(C)C)CN1CC2 (centres undefined)	1.9%	18.0%	20.6µM*	5.0%	?
CCOC(=O)C1=C(C)NC2=C(C(=O)c3ccccc32)C1c1ccc([N+](=O)[O-])o1 (centres undefined)	4.6%	6.3%	16.4µM*	9.4%	23.1µM*
CC1=NN=C(c2ccccc2)C(c2c[nH]c3ccccc23)N1O (centres undefined)	-6.3%	4.6%	7.9%	5.1%	-1.5%
Cc1cccc(C(=O)Nc2ccc(N3CCN(c4ccc(F)cc4)CC3)c(C(=O)O)c2)c1	.	.	-6.4%	-14.2%	-13.5%
C=CCOc1c(CNc2ccc(C(=O)O)cc2)cccc1OCC	?	11.3%	-8.9%	3.1%	-15.8%
CN(Cc1cnccn1)Cc1nc(Cc2ccccc2Cl)no1	2.9%	14.5%	-8.4%	2.6%	-8.3%

Source: PubChem (National Center for Advancing Translational Sciences (NCATS))
